Test results as given in the supplement of paper PMC6609913.
Counter-ions that a name gives are not always drawn. ± gives the standard deviation of the averaged measurements. The full ranking holds about 1,300 compounds; the median of “normalised cell viability” is about 1, and the lowest 2% start at about 0.15. The entries come from a sample that favours the lowest values as a whole.

Tested on: V-C8 + BRCA2 (BRCA2-proficient hamster cells)
Assay: normalised cell viability (fraction of plate median); higher = more viable cells (less toxic)
Details: 5 µM
Procedure, shortened: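 In two screens, library drugs at 5 μM were given for 3 days (screen 1) or 6 days (screen 2) to hamster V-C8 cells without BRCA2 and V-C8 cells with BRCA2 restored, seeded 24 h earlier in 96-well plates. A resazurin assay gave the cell viability readout, expressed as modified robust per cent of sample against the plate median, with triplicate wells averaged.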

SMILES | normalised cell viability (treatment time: 3 days) | normalised cell viability (treatment time: 6 days)
CCN(CC)CCCC(C)Nc1ccnc2cc(Cl)ccc12 (stereo not given) [Chloroquine diphosphate] | 0.852 ± 0.023 | 0.938 ± 0.082
O=C1c2c(O)ccc(O)c2C(=O)c2c(NCCNCCO)ccc(NCCNCCO)c21 [Mitoxantrone dihydrochloride] | 0.123 ± 0.0098 | 0.124 ± 0.0098
O=C(Nc1cccc2c(=O)cc(-c3nnn[nH]3)oc12)c1ccc(OCCCCc2ccccc2)cc1 [Pranlukast] | 1.06 ± 0.05 | 1.08 ± 0.049
CC(C)(C)NC[C@H](O)c1ccc(O)c(CO)c1 [Levalbuterol hydrochloride] | 0.965 ± 0.089 | 1.004 ± 0.0069
CC(C)(C)NCC(O)COc1cccc2c1CCC(=O)N2 (stereo not given) [Carteolol hydrochloride] | 1.06 ± 0.052 | 1.06 ± 0.044
O=C(Oc1cccc2cccnc12)c1ccccc1 [Benzoxiquine] | 0.791 ± 0.052 | 0.738 ± 0.056
CN(N=O)C(=O)N[C@@H](C=O)[C@@H](O)[C@H](O)[C@H](O)CO [Streptozotocin] | 1.07 ± 0.073 | 1.06 ± 0.053
CNC(=C[N+](=O)[O-])NCCSCc1csc(CN(C)C)n1 [Nizatidine] | 1 ± 0.012 | 1.05 ± 0.042
CC(C)Oc1ccc2c(=O)c(-c3ccccc3)coc2c1 [Ipriflavone] | 0.993 ± 0.029 | 1.08 ± 0.11
Nc1nc(NC2CC2)c2ncn([C@H]3C=C[C@@H](CO)C3)c2n1 [Abacavir Sulfate] | 1.04 ± 0.02 | 1.07 ± 0.034
C[C@@H](O)[C@H]1C(=O)N2C(C(=O)O)=C(S[C@@H]3CN[C@H](C(=O)N(C)C)C3)[C@H](C)[C@H]12 [Meropenem] | 1.02 ± 0.037 | 1.04 ± 0.053
Cc1cn[nH]c1 [Fomepizole] | 1.07 ± 0.021 | 0.9639 ± 0.0076
OC[C@H]1O[C@@H](Oc2ccc(O)cc2)[C@H](O)[C@@H](O)[C@@H]1O [Arbutin] | 1.02 ± 0.05 | 0.979 ± 0.024
CC(=O)CC(c1ccc([N+](=O)[O-])cc1)c1c(O)c2ccccc2oc1=O (stereo not given) [Acenocoumarol] | 0.92 ± 0.023 | 0.979 ± 0.053
NC(=O)c1cc[n+](CC2=C(C(=O)[O-])N3C(=O)[C@@H](NC(=O)[C@@H](c4ccccc4)S(=O)(=O)O)[C@H]3SC2)cc1 [Cefsulodin sodium salt] | 0.981 ± 0.043 | 1.06 ± 0.048
COc1cccc2c1C(=O)c1c(O)c3c(c(O)c1C2=O)C[C@@](O)(C(=O)CO)C[C@@H]3O[C@H]1C[C@H](N)[C@H](O)[C@H](C)O1 [Doxorubicin hydrochloride] | 0.12 ± 0.0088 | 0.122 ± 0.0099
O=S(=O)(O)CCS [Mesna] | 1.06 ± 0.07 | 1.02 ± 0.024
CC(=O)OCC(=O)[C@@]12OC(C)(C)O[C@@H]1C[C@H]1[C@@H]3C[C@H](F)C4=CC(=O)C=C[C@]4(C)[C@@]3(F)[C@@H](O)C[C@@]12C [Fluocinonide] | 1.04 ± 0.017 | 1.06 ± 0.04
O=C1[C@H](CC[C@H](O)c2ccc(F)cc2)[C@@H](c2ccc(O)cc2)N1c1ccc(F)cc1 [Ezetimibe] | 1.03 ± 0.04 | 1.08 ± 0.054
CCCCC(C)(O)C/C=C/[C@H]1[C@H](O)CC(=O)[C@@H]1CCCCCCC(=O)OC (mixture of isomers) [Misoprostol] | 0.976 ± 0.09 | 1.03 ± 0.024
CN1CCCC(CC2c3ccccc3Sc3ccccc32)C1 (stereo not given) [Metixene hydrochloride] | 0.867 ± 0.014 | 0.888 ± 0.012
O=C1C=CC(=O)c2c1ccc1c2ccc2ccccc21 [Chrysene-1,4-quinone] | 1.024 ± 0.0027 | 1 ± 0.11
O=C(CCCN1CCN(c2ccccn2)CC1)c1ccc(F)cc1 [Azaperone] | 1.1 ± 0.34 | 0.902 ± 0.052

SMILES | normalised cell viability (treatment time: 3 days) | normalised cell viability (treatment time: 6 days)
COC(=O)Nc1nc2cc([S+]([O-])c3ccccc3)ccc2[nH]1 (stereo not drawn) [Oxfendazol] | 0.74 ± 0.055 | 0.827 ± 0.05
CC(C)(C(=O)O)c1ccc(C(O)CCCN2CCC(C(O)(c3ccccc3)c3ccccc3)CC2)cc1 (stereo not given) [Fexofenadine HCl] | 1.02 ± 0.051 | 1.04 ± 0.026
CC(C)(C)NCC(O)c1cc(O)cc(O)c1 (stereo not drawn) [Terbutaline hemisulfate] | 0.45 ± 0.037 | 0.5206 ± 0.0045
CCCCCCC[N+](CC)(CC)CCCCc1ccc(Cl)cc1 [Clofilium tosylate] | 0.897 ± 0.063 | 0.935 ± 0.094
CC(C)NC(=N)NC(=N)Nc1ccc(Cl)cc1 [Proguanil hydrochloride] | 0.211 ± 0.013 | 0.203 ± 0.015
O=C(CCCCC(=O)Nc1c(I)cc(I)c(C(=O)O)c1I)Nc1c(I)cc(I)c(C(=O)O)c1I [Iodipamide] | 1.07 ± 0.05 | 1.02 ± 0.06
CCN(CC)CCN[C@@H](C(=O)OCCC(C)C)c1ccccc1 [Camylofine chlorhydrate] | 0.957 ± 0.014 | 0.998 ± 0.096
CO/N=C(\C(=O)N[C@@H]1C(=O)N2C(C(=O)OC(C)OC(C)=O)=C(COC(N)=O)CS[C@H]12)c1ccco1 (stereo not given in full) [Cefuroxime axetil] | 1.01 ± 0.057 | 1.04 ± 0.12
Nc1ccc(S(=O)(=O)Nc2ncccn2)cc1 [Sulfadiazine] | 1.01 ± 0.068 | 1.024 ± 0.0048
CC[C@H](C)C(=O)O[C@H]1C[C@H](O)C=C2C=C[C@H](C)[C@H](CC[C@@H](O)C[C@@H](O)CC(=O)O)[C@H]21 [Pravastatin] | 0.969 ± 0.14 | 1.02 ± 0.089
CC=CC1=C(C(=O)O)N2C(=O)[C@@H](NC(=O)[C@H](N)c3ccc(O)cc3)[C@H]2SC1 [Cefprozil] | 0.951 ± 0.071 | 0.908 ± 0.072
NC(=O)c1cnccn1 [Pyrazinamide] | 1.14 ± 0.039 | 1.02 ± 0.043
CN(C/C=C/C#CC(C)(C)C)Cc1cccc2ccccc12 [Terbinafine] | 0.206 ± 0.0049 | 0.339 ± 0.031
COc1nc(C)nc(Cl)c1NC1=NCCN1 [Moxonidine] | 1.014 ± 0.0037 | 0.9963 ± 0.0028
C[C@H]1O[C@@H](O[C@H]2[C@@H](O)C[C@H](O[C@H]3[C@@H](O)C[C@H](O[C@H]4CC[C@@]5(C)[C@H](CC[C@@H]6[C@@H]5C[C@@H](O)[C@]5(C)[C@@H](C7=CC(=O)OC7)CC[C@]65O)C4)O[C@@H]3C)O[C@@H]2C)C[C@H](O)[C@@H]1O [Digoxin] | 1.06 ± 0.036 | 1.07 ± 0.13
Cc1cc(-c2ccccc2)nnc1NCCN1CCOCC1 [Minaprine dihydrochloride] | 1.1 ± 0.02 | 1.03 ± 0.048
CO[C@@]1(NC(=O)CSCC#N)C(=O)N2C(C(=O)O)=C(CSc3nnnn3C)CS[C@@H]21 [Cefmetazole sodium salt] | 0.959 ± 0.029 | 0.98 ± 0.072
CN(C)CCC[C@@]1(c2ccc(F)cc2)OCc2cc(C#N)ccc21 [Escitalopram] | 1.1 ± 0.041 | 1.01 ± 0.067
C[C@@H]1CCC[C@H](C)N1NC(=O)c1ccc(Cl)c(S(N)(=O)=O)c1 [Clopamide] | 1.22 ± 0.11 | 0.9899 ± 0.0083
CC(C)[C@H]1CC[C@H](C(=O)N[C@H](Cc2ccccc2)C(=O)O)CC1 [Nateglinide] | 1.04 ± 0.051 | 1.04 ± 0.091
CC(C)(C)c1ccc(C(O)CCCN2CCC(C(O)(c3ccccc3)c3ccccc3)CC2)cc1 (stereo not given) [Terfenadine] | 0.118 ± 0.0067 | 0.103 ± 0.0052
N=C(N)NC(=N)NCCc1ccccc1 [Phenformin hydrochloride] | 1.01 ± 0.029 | 0.9752 ± 0.0082
